Test results: PubChem BioAssay AID1745848 (National Center for Advancing Translational Sciences (NCATS), 2022)
The whole screen tested about 2,100 compounds, of which about 940 (45%) were called active. Roughly 48% stayed inconclusive and do not appear here. The call rests on the fitted dose curve; in most records, active means well fitted inhibition curve with a large enough effect; inconclusive means small, poorly fitted or top-dose-only effect; inactive means no such curve, though single readings can be large or run the other way. The set was probably picked from earlier hits. The list shows a part of the results.

Assay: Confirmatory qHTS for Inhibitors of ATXN expression; further: nearly all actives have a fitted effect of over 65% in size
Conditions: ATXN2-luciferase reporter cells, luminescence, 24 h; series mostly up to 11.5 µM
Procedure, shortened: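 Cells carrying ATXN2-luciferase reporter exposed 24 h at 37 C to compound. Viability then read by CellTiter-Fluor (25 uM GF-AFC, 30 min), followed by SteadyGlo luminescence; medium-only wells set 100% inhibition.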
Potency means the concentration at half of the fitted maximal effect.

Compound	Potency
O=C(O)CSc1cc(NS(=O)(=O)c2cccc([N+](=O)[O-])c2)c2ccccc2c1O	3.16 µM (active)
O=S(=O)(Nc1cccc2cccnc12)c1ccccc1	1.58 µM (active)
N#CCc1nc2ccccc2c(=O)[nH]1	inactive
COC(=O)Cc1[nH]n(-c2nc3ccccc3s2)c(=O)c1C(C)=Nc1ccc(C)cc1	inactive
Cc1cc(/C=N/n2c(COc3ccccc3)nc3ccccc3c2=O)c(O)c([N+](=O)[O-])c1	7.94 µM (active)
CCN1C(=O)C(CC(=O)Nc2ccc(OC)cc2)N(CCc2ccc(F)cc2)C1=S (stereo not drawn)	2.82 µM (active)
CC(C)(C)c1nnc(N/N=C/c2ccccc2O)n(N)c1=O	0.891 µM (active)
Oc1c(C(c2ccccn2)N2CCC(Cc3ccccc3)CC2)cc(Cl)c2cccnc12 (stereo not drawn)	28.2 µM (active)
Oc1c(C(Nc2ccccn2)c2cccnc2)cc(Cl)c2cccnc12 (stereo not drawn)	12.6 µM (active)
CCn1cc(C(=O)NCc2ccccc2)c(=O)c2cc(F)c(N3CCN(C(=O)c4ccco4)CC3)cc21	28.2 µM (active)
O=C(N/N=C(\Cc1ncc[nH]1)c1ccccc1)c1cccnc1	3.16 µM (active)
CCn1c2ccccc2c2cc(/C=C(/C#N)C(N)=S)ccc21	0.447 µM (active)
Cc1c(C(=O)N2CCN(c3ccc(F)cc3)CC2)sc2ncnc(N3CCN(c4ccccn4)CC3)c12	2.82 µM (active)
O=C(CP(=O)(c1ccccc1)c1ccccc1)N/N=C/c1cc(Br)cc(Br)c1O	1.58 µM (active)
CC(C)(C)c1ccc(OCCCC(=O)NNC(=O)c2ccccc2O)cc1	25.1 µM (active)
Cc1c(N=C2N=C(NC(=O)Nc3ccc(Cl)cc3)c3ccccc32)c(=O)n(-c2ccccc2)n1C	inactive
COc1nn(-c2ccccc2)c(=O)c(Cl)c1Cl	1.41 µM (active)
CC(C)CC(NC(=O)c1ccc(Cl)cc1)C(=O)OCC(=O)c1ccc2c(c1)NC(=O)CO2 (stereo not drawn)	28.2 µM (active)
Cc1nc2ccccc2c(=O)n1/N=C/c1c(O)ccc2oc3c(c12)CCCC3	15.8 µM (active)
COC1=CC(=O)C=C(OC)C1(O)CC(C)=O	inactive
Cc1nc(-c2ccc(C(F)(F)F)cc2)sc1C(=O)NN	14.1 µM (active)
CC(C)(C)c1ccc(NC(=O)N2CCCN(c3c(Cl)cncc3Cl)CC2)cc1	inactive

Compound	Potency
Fc1ccc2[nH]c3c(NCc4ccccc4)ncnc3c2c1	1.12 µM (active)
CCOC(=O)Nc1ccc(N2CCOCC2)c(S(=O)(=O)Nc2ccc(Cl)cc2)c1	inactive
CN(C)c1cc[n+](CC(=O)c2ccc(-c3ccccc3)cc2)cc1	2.24 µM (active)
OC[C@@H]1[C@@H](c2ccc(F)cc2)C(c2ccccc2)=NN1c1ccccc1	inactive
Cc1ccc(S(=O)(=O)Nc2cccc3cccnc23)cc1	8.91 µM (active)
CCc1cc(C)cc(OCCNC(=O)c2cncc(Br)c2)c1	25.1 µM (active)
COc1ccc(CNCC(O)(c2ccc(Cl)cc2)c2ccc(Cl)cc2)cc1OC	3.16 µM (active)
O=C1/C(=C/c2ccncc2)CCC/C1=C\c1ccncc1	5.62 µM (active)
Cc1ccc(NC(=O)CSc2n[nH]c(-c3ccccn3)n2)cc1	2.82 µM (active)
CCC(=O)NC(c1ccc(OC)c(OC)c1)c1cc(Cl)c2cccnc2c1O (stereo not drawn)	2.82 µM (active)
CCOc1ccc2[nH]c3c(NCCc4ccc(OC)c(OC)c4)ncnc3c2c1	15.8 µM (active)
CCCCC(=O)NC(c1ccccc1)c1ccc2cccnc2c1O (stereo not drawn)	2.82 µM (active)
CCOC(=O)C(C(C)=O)c1c(Br)c(O)c(O)c2c(C(=O)c3ccc(C)cc3)coc12 (stereo not drawn)	5.62 µM (active)
O=c1c(O)c(-c2ccccc2)oc2ccccc12	inactive
Cc1cc(C(=O)N/N=C/c2cc(Br)ccc2OC(=O)c2ccccc2)n[nH]1	2.51 µM (active)
CC(=O)NC(c1cccc([N+](=O)[O-])c1)c1ccc2cccnc2c1O (stereo not drawn)	0.562 µM (active)
Fc1ccc2[nH]c3c(N4CCSCC4)ncnc3c2c1	12.6 µM (active)
COC(=O)C1=C(C)N(Cc2ccccc2)C(=NCCc2cccnc2)N[C@H]1c1ccc(Br)cc1	25.1 µM (active)
N=c1c2c(n(Cc3ccc(Br)cc3)c3c1CCC3)CCCC2	1.12 µM (active)
CN(C)c1ccc(C(=O)N/N=C/c2cc(Br)cc(Br)c2O)cc1	1.41 µM (active)
CCCCC(=O)N(CCOC)c1nnc(-c2ccccc2C)s1	inactive
O=c1[nH]c(CN2CCN(c3ncccn3)CC2)nc2c(Br)cc(Br)cc12	2.82 µM (active)

Compound	Potency
COc1ccc(C(=O)Cn2c(C(=O)/C=C/c3ccccc3)nc3ccccc32)cc1	2.82 µM (active)
C/C(=N\NC(=O)C1CCCN(S(=O)(=O)c2ccccc2)C1)c1ccccn1 (stereo not drawn)	0.794 µM (active)
CCOC(=O)N1CCN(c2ncnc3c2[nH]c2ccc(F)cc23)CC1	8.91 µM (active)
CCC(=O)NC(c1ccco1)c1cc(Br)c2cccnc2c1O (stereo not drawn)	11.2 µM (active)
COc1ccc(CC(=O)Nc2nc(-c3ccc(F)c(F)c3)cs2)cc1OC	4.47 µM (active)
N=c1n(CCN2CCCCC2)c2ccccc2n1CC(O)c1ccc(Cl)c(Cl)c1 (stereo not drawn)	15.8 µM (active)
Cc1csc2ncnc(NC3CCN(Cc4ccccc4)CC3)c12	0.794 µM (active)
CN(Cc1cnc2nc(N)nc(N)c2n1)c1ccc(C(=O)N[C@@H](CCC(=O)O)C(=O)O)cc1	0.398 µM (active)
Cn1cc(SCC(=O)Nc2nc3ccccc3s2)c2ccccc21	3.16 µM (active)
CC1(C)Cc2c(c(N3CCOCC3)nc3sc4c(NN)ncnc4c23)CS1	8.91 µM (active)
Cc1cc(NCc2ccccn2)n2nc(C)c(-c3ccc(Cl)cc3)c2n1	15.8 µM (active)
Cc1cc[n+](C(C)C(=O)c2ccc(-c3ccccc3)cc2)cc1 (stereo not drawn)	14.1 µM (active)
CC(NC(=O)Nc1cccc([N+](=O)[O-])c1)c1ccc2c(c1)OCO2 (stereo not drawn)	inactive
Oc1c(C(c2ccccn2)N2CCCCC2)cc(Cl)c2cccnc12 (stereo not drawn)	15.8 µM (active)
Cc1ccnc(N2C(=O)c3cccc4c([N+](=O)[O-])ccc(c34)C2=O)c1	28.2 µM (active)
COc1ccc(-c2oc3c(OC)c(OC)c(OC)c(O)c3c(=O)c2OC)cc1OC	10 µM (active)
Nc1c2ccccc2nc2ccccc12	3.55 µM (active)
CSc1cccc(NC(=O)c2ccc(CN3CCc4ccccc4C3)cc2)c1	4.47 µM (active)
NC(Cc1ccc(F)cc1)c1csc(NC(=O)NC(c2ccccc2)c2ccccc2)n1 (stereo not drawn)	28.2 µM (active)
CCCCC(=O)NC(c1ccc(N(C)C)cc1)c1ccc2cccnc2c1O (stereo not drawn)	1.26 µM (active)
CC(=O)Oc1ccc(N(C(C)=O)S(=O)(=O)c2ccc(C)cc2)c2ccccc12	3.16 µM (active)
CCOC(=O)c1c(-c2ccccc2)oc2cc(CN(C)C)c(O)c(CN(C)C)c12	3.16 µM (active)

Compound	Potency
OC[C@@H]1CN(Cc2ccc(-c3ccccc3)cc2)C[C@H](n2cnc3c(Nc4ccccc4)ncnc32)O1	15.8 µM (active)
CCN(CC)S(=O)(=O)c1ccc(N/N=C/c2cc(OC)ccc2O)nc1	0.794 µM (active)
CN(c1ccccc1)S(=O)(=O)c1ccc(C(=O)Nc2nnc(-c3ccc(F)cc3)o2)cc1	15.8 µM (active)
CCOC(=O)c1ccc2ncc(C(=O)OCC)c(Nc3ccc(N4CCOCC4)cc3)c2c1	3.98 µM (active)
COc1cc(/C=C/CN2CCC(C(=O)NC(c3ccc(F)cc3)c3ccc4ccccc4n3)CC2)ccc1OC(C)=O (stereo not drawn)	17.8 µM (active)
CCN(CC)CCNC1=NCCn2c1cc1cc(OC)ccc12	1.78 µM (active)
Cn1nnnc1Sc1ncnc2scc(-c3ccsc3)c12	14.1 µM (active)
COc1cccc(OCC(=O)Nc2cc(Cl)ccc2Oc2ccccc2)c1	inactive
O=C(Nc1ccc(CN2CCCCC2)cc1)Nc1ccc(Br)cc1Cl	25.1 µM (active)
CC(Oc1ccc(Cl)cc1)C(=O)NNC(=S)NC(=O)c1ccco1 (stereo not drawn)	14.1 µM (active)
COc1cccc(NC(=S)/C(=C(\[O-])c2cc(C)n(-c3ccccc3F)c2C)[n+]2ccc(N(C)C)cc2)c1	15.8 µM (active)
CC(C)(C)c1ccc(Oc2ccc(N)cn2)cc1	3.16 µM (active)
CCCCOc1ccc(C(=O)NNC(=O)c2cnccn2)cc1OC	17.8 µM (active)
COc1cccc(/C=N/NC(=O)CSc2ccccc2C)c1O	12.6 µM (active)
CCOC(=O)c1ccc(N=c2sc(C(=O)OC)cc(=O)n2-c2ccc(C(=O)OCC)cc2)cc1	3.98 µM (active)
Cc1ccc(SC2=C(Sc3ccc(C)cc3)C(=O)c3ccccc3C2=O)cc1	inactive
COc1cc(C(=O)O/N=C(\N)Cc2ccc([N+](=O)[O-])cc2)cc(OC)c1OC	2.82 µM (active)
S=C(NC1CCCCC1)N1CCOCCOCCN(C(=S)NC2CCCCC2)CCOCCOCC1	3.16 µM (active)
CCOC(=O)N1CCN(Cc2cc(Cl)c3cccnc3c2O)CC1	1.58 µM (active)
Cc1cnc(C(=O)NNC(=O)c2ccc(Br)cc2)cn1	25.1 µM (active)
Cc1ccc2nc(NC(=O)CSCC(=O)OCC(=O)c3ccc(Br)cc3)sc2c1	3.55 µM (active)
OC(c1ccccc1)(c1nc(/C=C/c2ccc(C(F)(F)F)cc2)cs1)C(F)(F)F (stereo not drawn)	35.5 µM (active)
